Consider 8 compounds from the supplement of paper PMC9262897, “Low-cost anti-mycobacterial drug discovery using engineered E. coli” (Nature Communications, 2022).

Counter-ions that a name gives are not always drawn. ± gives the standard deviation of the averaged measurements.

This test relates to E. coli TESEC Mtb Alr. Put plainly: growth (OD600 after 10 h); higher = more growth (less inhibition). Particulars: compound 0.1 mM. On the procedure:
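TESEC Mtb Alr E. coli, or the Alr+ wild-type control, in 384-well plates with Prestwick library compounds at 0.1 mM and 1% DMSO, across arabinose induction levels of 1E3 to 1E7 nM. Growth is read as OD600 after 10 h at 37 °C in triplicate biological replicates.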

[1] abbreviates: arabinose 1000 nM, raw OD600 reference: median of DMSO wells 0.294, cell-free background 0.041.
Where [2] appears, read: arabinose 10000 nM, raw OD600 reference: median of DMSO wells 0.264, cell-free background 0.041.
Where [3] appears, read: arabinose 100000 nM, raw OD600 reference: median of DMSO wells 0.201, cell-free background 0.041.
Where [4] appears, read: arabinose 1000000 nM, raw OD600 reference: median of DMSO wells 0.193, cell-free background 0.041.
Where [5] appears, read: arabinose 10000000 nM, raw OD600 reference: median of DMSO wells 0.146, cell-free background 0.041.

As to `CC(C(=O)O)c1ccc(C(=O)c2cccs2)cc1` (stereo not given) [Suprofen], the growth was found to be 0.263 ± 0.015 under setting [1]; 0.254 ± 0.008 under setting [2]; 0.205 ± 0.0094 under setting [3]; 0.214 ± 0.0056 under setting [4]; 0.138 ± 0.0024 under setting [5].

As for `O=C(O)[C@H]1/C(=C/CO)O[C@@H]2CC(=O)N21` [Clavulanate potassium salt], the growth is 0.0502 ± 0.0035 under setting [1]; 0.0477 ± 0.0036 under setting [2]; 0.0582 ± 0.0016 under setting [3]; 0.195 ± 0.0057 under setting [4]; 0.0991 ± 0.0015 under setting [5].

Regarding `Cc1ncc([N+](=O)[O-])n1CCO` [Metronidazole], the growth was determined as 0.291 ± 0.014 under setting [1]; 0.264 ± 0.0049 under setting [2]; 0.221 ± 0.036 under setting [3]; 0.177 ± 0.0036 under setting [4]; 0.144 ± 0.0031 under setting [5].

Turning to `C[C@H](N[C@@H](CCc1ccccc1)C(=O)O)C(=O)N1CCC[C@H]1C(=O)O` [Enalaprilat dihydrate], the growth under setting [1] amounted to 0.2913 ± 0.0017; the growth under setting [2] came to 0.285 ± 0.011; the growth under setting [3] amounted to 0.198 ± 0.019; the growth under setting [4] was 0.208 ± 0.01; the growth under setting [5] was 0.1379 ± 0.0012.

`CCN(Cc1ccncc1)C(=O)C(CO)c1ccccc1` (stereo not given) [Tropicamide] came in with a growth under setting [1] of 0.308 ± 0.02; a growth under setting [2] of 0.266 ± 0.0032; a growth under setting [3] of 0.212 ± 0.027; a growth under setting [4] of 0.174 ± 0.0051; a growth under setting [5] of 0.158 ± 0.0048.

On to `Clc1ccc(Cn2c(CN3CCCC3)nc3ccccc32)cc1` [Clemizole hydrochloride], for which the growth under setting [1] is 0.0807 ± 0.029; the growth under setting [2] was determined as 0.0496 ± 0.00062; the growth under setting [3] came to 0.106 ± 0.049; the growth under setting [4] came out at 0.0465 ± 0.0005; the growth under setting [5] turned out to be 0.06017 ± 0.00057.

On to `C[C@H](N)[C@H](O)c1cccc(O)c1` [Metaraminol bitartrate], for which the growth is, setting by setting: under setting [1], 0.278 ± 0.0096; under setting [2], 0.267 ± 0.0062; under setting [3], 0.186 ± 0.013; under setting [4], 0.185 ± 0.0027; under setting [5], 0.153 ± 0.018.

Compound `Cc1cccn2c(=O)c(-c3nnn[nH]3)cnc12` [Pemirolast potassium] returned a growth under setting [1] of 0.268 ± 0.011; a growth under setting [2] of 0.2352 ± 0.0021; a growth under setting [3] of 0.151 ± 0.0021; a growth under setting [4] of 0.148 ± 0.0043; a growth under setting [5] of 0.125 ± 0.0032.
